KCNQ2 block – KCNQ2 (rat) channel inhibition; AID 2156; CHO-K1 KCNQ2, FluxOR thallium flux, 20 min; hits give low values; B-score at 10 µM; 1.1% of 310,000 active; O88943;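 active means fluorescence ratio B-score at most minus 3 library SDs, with starting brightness B-score within 2 library SDs, cut at about -5.5 in these data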
KCNQ2 enhance – KCNQ2 (rat) channel potentiation. O88943. CHO-K1 KCNQ2, FluxOR thallium flux fluorescence; hits give high values. B-score at 10 µM. 0.54% of 310,000 active. AID 2239;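 active means fluorescence ratio B-score at least 3 SD of library B-scores, with initial fluorescence B-score within 3 of them, cut at about 5.3 in these data; same plate scores as AID 2156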;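 further: B-score of peak minus minimum over baseline fluorescence ratio after K+ and Tl+ stimulus; positive B-score means potentiation of KCNQ2 with more thallium influx and brighter signal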
Kir21 conf inh – confirmation of mouse Kir2.1 potassium channel inhibitors; shares compounds with KCNQ2 enhance; Kir2.1-expressing cells, FluxOR thallium flux fluorescence; hits give low values; Tl flux remaining, % of negative control (hits give low values), % at 10 µM; 41% of 2,300 active;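 active means Primary-screen hit whose thallium flux fell at least 3 control SD below untreated wells in both duplicates, with normal baseline fluorescence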;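 further: 0% = blank wells without stimulus and 100% = stimulated no-compound controls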
HEK293 Tl flux – parental HEK293 activity in Kir2.1 inhibitor counter-screen | shares compounds with KCNQ2 enhance | parental HEK293 cells, FluxOR thallium flux fluorescence; 0% = unstimulated blank wells | FluxOR signal as % of negative control (100 = no effect), % at 10 µM | 19% of 2,300 active | AID 2105;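 active means dye signal at least 3 control SD above or below untreated wells in both duplicates, raw fluorescence within 3, either direction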;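 further: percent is based on the flux ratio of peak minus minimum fluorescence over baseline F0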
CHO-K1 ctr – counter-screen for KCNQ2 potentiators: effect in parental CHO-K1 cells; FluxOR thallium flux fluorescence; zero = vehicle mean+3SD, 100% = vehicle-minus-blank window; 43% of 1,200 active; activity increase over 3SD of controls, % at 10 µM; AID 2282; shares compounds with KCNQ2 enhance;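 active means signal rise of at least 3 SD above the untreated control mean, in both duplicate wells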;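 further: counter screen of KCNQ2 potentiator hits so any rise reflects channel-independent effects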
KCNQ1 sel pot – selectivity of KCNQ2 potentiators: effect on human KCNQ1; shares compounds with KCNQ2 enhance; CHO KCNQ1 stable, FluxOR thallium flux fluorescence; beyond 3SD, as % of vehicle-control signal; activation over 3SD threshold, % at 10 µM; 28% of 1,200 active; AID 2283;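 active means fluorescence ratio rise of at least 3 SD of vehicle wells above their mean, in both replicate wells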;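 further: 0% = vehicle mean plus 3 SD and 100% = vehicle minus unstimulated blank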
KCNQ2 pot conf – confirmation of rat KCNQ2 potassium channel potentiators | 68% of 1,200 active | potentiation, less the hit threshold, % at 10 µM | CHO-KCNQ2 cells, FluxOR thallium flux fluorescence | AID 2287 | shares compounds with KCNQ2 enhance;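 active means fluorescence ratio rising 3 SD or more over the vehicle control mean in both replicates, plus primary screen hit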;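 further: peak minus minimum thallium fluorescence divided by baseline after K/Tl stimulus; 0% = vehicle mean plus 3 SD and 100% = vehicle minus unstimulated blank difference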
Kir2-1 sel – selectivity of KCNQ2 potentiators: effect on mouse Kir2.1. shares compounds with KCNQ2 enhance. HEK293 Kir2.1, FluxOR thallium flux fluorescence. activity over 3SD threshold, % at 10 µM. 2% of 1,200 active;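 active means fluorescence ratio rise of at least 3 SD above the vehicle-control mean, seen in both replicates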;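 further: 0% = vehicle mean plus 3 SD and 100% = vehicle minus no-stimulus blank window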
KCNQ2 W236L MoA – rat KCNQ2 W236L mutant potentiation by KCNQ2 potentiators | shares compounds with KCNQ2 enhance | CHO KCNQ2-W236L, automated patch clamp current | current increase over 3SD of negative controls (%), hits give high values, % at 25 µM | 10% of 940 active | AID 2558;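 active means current increase at least 3 SD of the untreated controls above them in both duplicate recordings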
Active calls of the source: *; i = inactive; x = not tested or not shown. Only some compounds are listed: those with a hit (about 1.6% of all), similar ones and a draw of the others.

SMILES	KCNQ2 block	KCNQ2 enhance	Kir21 conf inh	HEK293 Tl flux	CHO-K1 ctr	KCNQ1 sel pot	KCNQ2 pot conf	Kir2-1 sel	others
CCn1nc(C(=O)OCc2c(C)noc2C)c2ccccc2c1=O	i	8.4*	i	i	77*	-23	-18	-42
Cn1c(=O)c(C(=O)Nc2ccccc2S(N)(=O)=O)c(O)c2ccccc21	i	6*	i	i	-19	-11	-4	-35
O=C(O)c1ccccc1C(=O)N(Cc1ccccc1)Cc1ccccc1	i	x	x	x	x	x	x	x
CCC(C)c1ccccc1NC(=S)NC(=O)c1ccco1 (stereo not given)	i	12*	i	383%*	-7	68*	48*	-16	KCNQ2 W236L MoA=i
COc1ccc(C(C)=O)cc1CSc1nc2ccccc2c(=O)n1-c1ccccc1	i	x	x	x	x	x	x	x
C/C(=N\N(Cc1ccccc1)c1ccccc1)c1cccnc1	i	x	x	x	x	x	x	x
COc1ccc(CCNC(=O)c2ccc(CS(=O)Cc3ccc(C)cc3)o2)cc1OC (stereo not given)	i	0.83	x	x	x	x	x	x
Cc1ccc(S(=O)(=O)NCc2ccccn2)cc1C	i	0.24	x	x	x	x	x	x
COc1cccc(CNCCc2c[nH]c3ccccc23)c1OCc1ccc(F)cc1	-8*	-8	i	i	x	x	x	x
c1ccc(CSc2nnc(-c3cccs3)n2Cc2ccco2)cc1	-6*	-6	65%*	i	x	x	x	x
Cc1ccc(NC(=O)CSc2ccc(Br)cc2)cc1S(=O)(=O)N1CCOCC1	i	x	x	x	x	x	x	x
CCCCCc1cc(O)c2c(C)cc(=O)oc2c1	i	0.22	x	x	x	x	x	x
CCCCN(C)C(=O)Cn1ncc2c3ccccc3n(CCC)c2c1=O	i	6*	i	i	113*	-17	-1	-36	KCNQ2 W236L MoA=i
C=CCn1c(/N=C/c2ccc(OC)cc2)nc2ccccc21	i	1.4	x	x	x	x	x	x
COc1ccc(OC)c(NC(=O)C2CC2c2ccccc2)c1 (stereo not given)	i	19*	i	72%*	-5	8.9*	59*	-38	KCNQ2 W236L MoA=i
O=S(=O)(Nc1cnc2ccccc2c1)N1CCCCCC1	i	0.21	x	x	x	x	x	x
CCCc1ccc(C(C)NC(=S)NC2CCCCC2)cc1 (stereo not given)	i	23*	i	i	-15	0.9*	39*	-33	KCNQ2 W236L MoA=i
CCOC(=O)/C(=C/c1ccco1)NC(=O)c1ccc(Br)o1	i	1.5	x	x	x	x	x	x
COc1ccc(C(=O)Nc2c(O)ccc3ccccc23)cc1OC	i	0.97	x	x	x	x	x	x
O=C(NCCC1CC1(Cl)Cl)Nc1ccccc1 (stereo not given)	i	1.5	x	x	x	x	x	x
CC(C)(C)c1ccc(OCC(=O)NNC(=S)NC(=O)c2ccco2)c(Br)c1	i	x	x	x	x	x	x	x
O=C(CN(C1CCCCC1)S(=O)(=O)c1ccccc1)N1CCCC1	i	x	x	x	x	x	x	x
Cc1cccc(N(C(=O)c2csnn2)C(C(=O)NCc2ccccc2)c2ccc(C)o2)c1 (stereo not given)	i	x	x	x	x	x	x	x
O=C(Nc1cccc(-c2cccc(Cl)c2)c1)C1CCN(Cc2ccc(CO)o2)CC1	i	x	63%*	i	x	x	x	x
N#C/C(=N\Nc1ccc(F)cc1)C(=O)C1CC1	i	2	x	x	x	x	x	x
CCN(CC1COc2ccccc2O1)C(=S)NC1CC2CCC1C2 (stereo not given)	i	12*	i	64%*	37*	-13	-6	-35	KCNQ2 W236L MoA=i
